# Screens as filed in PubChem BioAssay.
# Most compounds without a hit are left out; they make up all but 2.4% or so of the library.
# MLLE-PAM2 inh: inhibitors of microRNA-mediated deadenylation, human PABP1 MLLE binding; P11940; inhibition, % at 20 µM; GST-MLLE / FITC-PAM2 fluorescence polarization; actives 0.36% (n = 360,000); in the data active means inhibition above about 35%, passing the limit was not always enough;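 further: plate controls were DMSO wells with GST-MLLE for no effect and wells lacking GST-MLLE protein for full effect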
# PfM18AAP inh: PfM18AAP enzyme inhibition; recombinant PfM18AAP, H-Glu-NHMec fluorogenic cleavage; inhibition, % at 7.35 µM; actives 1.2% (n = 290,000); AID 1822;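 active means inhibition above the campaign mean inhibition over all tested compounds plus 3 SD, cut at about 28% in these data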;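 further: 0% = plate median of test compound wells and 100% = 2 mM ZnCl2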
# PERK inhibitor: inhibitors of human PERK kinase; CHO PERK-DD fusion, SEAP luminescence translation reporter; inhibition, % at 5.6 µM; actives 0.17% (n = 220,000); AID 1416;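 active means inhibition above the mean inhibition of all tested compounds plus 3 SD, set separately per screening campaign, cut at about 2.9% in these data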;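 further: PERK kinase domain activated by AP20187 dimerizer at 100 nM; 0% = DMSO with dimerizer and 100% = rapamycin at 8.4 µM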
# eIF4E 4G PPI: blocks eIF4E binding to eIF4G; P63073+Q04637; TR-FRET eIF4E-eIF4GI(517-606) binding, 2 h; inhibition, % at 21.7 µM; actives 0.37% (n = 220,000);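 active means inhibition above about 30%, limit read from the data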;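 further: 0% = full FRET control wells and 100% = background wells lacking eIF4GI fragment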
# eIF4H FP inh: inhibitors of RNA binding by human eIF4H. Q15056. eIF4H fluorescence polarization binding assay. inhibition, % at 35 µM. actives 0.94% (n = 290,000);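 further: calls also rest on retests at 20 µM and on dose response follow-up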
# PABP FP inh: PABP-poly(A) binding inhibition. P11940. PABP-poly(A) RNA binding, fluorescence polarization. inhibition, % at 35 µM. actives 1% (n = 290,000);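 further: calls also rest on retests at 20 µM and on dose response follow-up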
# Numbers without * were called inactive; ? = inconclusive; nt = no result given; [ ] = remark or other dose. Unless noted, how the calls were made is not given here.
SMILES,MLLE-PAM2 inh,PfM18AAP inh,PERK inhibitor,eIF4E 4G PPI,eIF4H FP inh,PABP FP inh
CN(c1cccc(NC(=O)Cc2ccccc2)c1)S(C)(=O)=O,-0.4,-2.4,1.2,5.9,5.8,-8.9
CC1=C(C#N)c2nc(N)c(C#N)c(C)c2/C1=C\c1ccc(-c2ccccc2C(=O)O)o1,-4.2,17.5,1.3,11.8,85.9*,65.0*
O=[N+]([O-])c1cccc(N/N=C/c2cccc(O)c2O)c1,-1.5,41.5*,1.2,-0.7,-0.1,-3.3
CC(=O)Nc1ccc(S(=O)(=O)Nc2nnc(CC(C)(C)C)s2)cc1,42.8*,-12.2,-1.0,1.4,-0.6,4.7
C[C@H](CO)N1C[C@H](C)[C@H](CN(C)C(=O)Nc2cccc(C(F)(F)F)c2)OCc2cnnn2CCCC1=O,16.7,nt,nt,nt,nt,nt
O=C(NCc1ccc(F)cc1)c1c2c(nc3ccccc13)CCC2,-24.7,6.2,-0.1,35.9*,71.1*,-8.1
COc1nc(OC/C(N)=N/O)nc(N2CCOCC2)n1,1.9,-2.3,1.4,5.8,11.3,-12.6
CC(=O)c1ccc(N(CC(=O)NCCc2ccccc2)C(=O)c2csnn2)cc1,2.1,-2.9,nt,nt,-3.7,2.0
COc1ccc(CN2CC(=O)N3[C@H]4c5ccccc5OC[C@@H]4[C@H](c4ccccc4)[C@]3(C)C2=O)cc1,43.2*,nt,nt,nt,nt,nt
Cc1cc2ccccn2c1C(=O)c1ccc(N/N=C/c2ccc(C(=O)O)cc2)c([N+](=O)[O-])c1,-36.1,-7.5,0.3,53.9*,95.6,29.7
Cc1cccn2c(CNCCCn3ncc4ccccc43)c(C(=O)N3CCCCC3)nc12,-3.0,4.4,-0.3,4.4,-1.9,53.2*
O=C(CN1C(=O)/C(=C/c2cccc(Cl)c2)SC1=S)NC1C=CS(=O)(=O)C1 (centres undefined),2.4,30.4*,nt,nt,-0.8,-3.9
CCCc1cc(=O)[nH]c(SCCOc2ccc(Cl)cc2)n1,10.1,-2.1,2.9*,-3.8,3.2,0.4
CCOC(=O)c1ccc(N2C(=O)CC(SCC(=O)Nc3ccc(S(N)(=O)=O)cc3)C2=O)cc1 (centres undefined),32.1,-3.9,0.8,-6.3,11.7,10.1
CC(C)n1c(SCC(=O)Nc2nncs2)nnc1C1CC1,8.4,-5.6,nt,nt,-4.7,4.7
S=C(Nc1ccccc1)Nc1cc(Cl)ccc1Oc1ccccc1,33.2,-2.7,1.3,5.5,0.7,13.8
CCOC(=O)Cc1cc(=O)n(-c2nc3ccccc3s2)[nH]1,-12.2,20.9,1.0,0.0,69.7*,67.9*
CCC(=O)NCCCc1nc2ccccc2n1Cc1ccccc1F,1.3,-2.6,-0.1,-5.7,-8.6,63.2*
N#CC1(C#N)COC23CCCCC2C1(C#N)C(=N)O3 (centres undefined),39.4,-3.8,0.2,5.1,50.8,32.1*
COc1ccc(-c2cc(-c3ccco3)[nH]c(=O)c2C#N)cc1,7.0,3.0,1.4,0.4,73.6*,57.2*
O=C(Nc1nnc(C23CC4CC(CC(C4)C2)C3)s1)c1ccc(N2C(=O)CCC2=O)cc1,1.4,-1.0,0.7,61.5*[fluorescence artefact?],43.7,11.0
Cc1nc2ccccc2c(=O)n1/N=C/c1ccccc1O,-2.2,-7.7,0.1,-1.0,3.1,5.2
Cc1cnc(NC(=O)CSc2nnc(COc3ccccc3)o2)s1,-12.7,27.0,1.4,-2.8,-4.7,5.3
O=C(N/N=C/c1ccc(-c2ccc(S(=O)(=O)Nc3ncccn3)cc2)o1)c1cc2ccccc2cc1O,-5.5,21.3,0.6,-13.3,82.6*,52.1*
COCCN1Cc2cccc(C(=O)NCc3ccccn3)c2C1=O,-0.7,-10.7,-0.1,-2.8,-3.1,-3.2
N#CC1=C(N)C2=C(N3CCCCC3)CCCC2C1(C#N)C#N (centres undefined),38.5*,18.5,0.8,-2.2,109.6*,112.2*
CC(C)(C)c1ccc(C(=O)OC/C(O)=C(\C#N)c2nc3ccccc3s2)cc1,6.7,-2.7,0.7,6.1,-1.5,-8.9
NC(=O)CC(NC(=O)Cc1ccc(Cl)cc1)c1ccc(NCCCN2CCCC2=O)c([N+](=O)[O-])c1 (centres undefined),-7.4,-2.1,nt,nt,69.0*,28.2
Cc1cc(C(=O)CSc2nc3ccccc3o2)c(C)n1CC1CCCO1 (centres undefined),-6.9,3.1,-1.4,0.5,52.0*,68.5*
Cc1sc(NC(=O)/C=C/C(=O)O)c(C(N)=O)c1-c1ccc(C(C)(C)C)cc1,31.4,-3.9,-0.3,-6.6,-7.1,-2.0
